Assay results taken from PubChem BioAssay (NCI).
“And” between values parts separate entries of the source, which are not always exact repeats. Equal entries are not always repeated. The panel holds about 83,000 compounds, 20% with a hit somewhere; the sample as a whole holds those more often.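 Treatment: one concentration, 48 hours, 96-well format. Scoring: percent growth, with anything below 10 considered active.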 The source made the active and inactive calls.

What was measured:
Experiment in all cases: NCI-60 one-dose screen, 48 h (100 = growth as untreated, 0 = no growth, -100 = all killed)
HT29 colon = details: 10 µM
SNB-75 CNS = details: 10 µM
SNB-19 CNS = details: 10 µM
U251 CNS = details: 10 µM unless noted
PC-3 prostate = details: 10 µM
SK-MEL-5 melanoma = details: 10 µM unless noted
UACC-62 melanoma = details: 10 µM
LOX IMVI melanoma = details: 10 µM unless noted
SK-MEL-28 melanoma = details: 10 µM
SK-MEL-2 melanoma = details: 10 µM
SN12C renal = details: 10 µM
UO-31 renal = details: 10 µM
TK-10 renal = details: 10 µM
ACHN renal = details: 10 µM
CAKI-1 renal = details: 10 µM
CCRF-CEM leukemia = details: 10 µM
MOLT-4 leukemia = details: 10 µM
A498 renal = details: 10 µM
EKVX NSCLC = details: 10 µM

| Structure (SMILES) | growth (HT29 colon) | growth (SNB-75 CNS) | growth (SNB-19 CNS) | growth (U251 CNS) | growth (PC-3 prostate) | growth (SK-MEL-5 melanoma) | growth (UACC-62 melanoma) | growth (LOX IMVI melanoma) | growth (SK-MEL-28 melanoma) | growth (SK-MEL-2 melanoma) | growth (SN12C renal) | growth (UO-31 renal) | growth (TK-10 renal) | growth (ACHN renal) | growth (CAKI-1 renal) | growth (CCRF-CEM leukemia) | growth (MOLT-4 leukemia) | growth (A498 renal) | growth (EKVX NSCLC) |
| --- | --- | --- | --- | --- | --- | --- | --- | --- | --- | --- | --- | --- | --- | --- | --- | --- | --- | --- | --- |
| CCN1/C(=C/C=C/C=C/c2sc3ccccc3[n+]2CC)Sc2ccccc21 | -66.1% (active) | -45.6% (active) | -5.19% (active) | -6.94% (active) | 7.09% (active) | -95.4% (active) | -74.6% (active) | -57.5% (active) | -56.6% (active) | -59.1% (active) | -20.7% (active) | -35.3% (active) | -6.28% (active) | -45.6% (active) | -0.841% (active) | 8.96% (active) | -31.7% (active) |  |  |
| C[n+]1c2cc(N)ccc2cc2ccc(N)cc21 | 4.57% (active) [middle of 4 runs] |  |  | 1.21% (active) [middle of 4 runs] |  |  | -30.5% (active) and -37% (active) and -78.6% (active) | 1.35% (active) [middle of 4 runs] |  |  |  |  |  | 6.76% (active) [middle of 4 runs] | -22.5% (active) and 9.14% (active) | 17.7% (inactive) [middle of 4 runs] | 9.49% (active) [middle of 4 runs] |  |  |
| OCC1OC(n2cnc3c(=S)nc[nH]c32)C(O)C1O (stereo unspecified) | 98.4% (inactive) and 45.9% (inactive) | 110% (inactive) and 60.5% (inactive) | 111% (inactive) and 97.4% (inactive) | 93.5% (inactive) and 83.2% (inactive) | 89.1% (inactive) and 73.1% (inactive) | 102% (inactive) and 80.9% (inactive) | 92.3% (inactive) and 26.7% (inactive) | 98.2% (inactive) and 16.1% (inactive) | 113% (inactive) | 100% (inactive) and 57.6% (inactive) | 95.1% (inactive) and 82.5% (inactive) | 93.9% (inactive) and 50.5% (inactive) | 97.9% (inactive) and 40.7% (inactive) | 103% (inactive) and 32.9% (inactive) | 104% (inactive) and 18% (inactive) | 107% (inactive) and 32.7% (inactive) | 120% (inactive) and 35.7% (inactive) |  |  |
| CCC(C)(C)c1cc(O)c(C(C)(C)CC)cc1O | 28.5% (inactive) | 52.1% (inactive) | 21.8% (inactive) | 30.4% (inactive) | 32.3% (inactive) | 22.8% (inactive) | 35.4% (inactive) | 13% (inactive) | 43.5% (inactive) | 24.4% (inactive) | 36.5% (inactive) |  | 63.2% (inactive) | 43.4% (inactive) | 41.4% (inactive) |  | 24.7% (inactive) | 50.1% (inactive) |  |
| CCCCCCCCCCCC[N+](C)(C)Cc1ccccc1 | 5.91% (active) | -12.7% (active) | 20.5% (inactive) | 17.3% (inactive) | -18.7% (active) | -87.1% (active) | -41.2% (active) | 25.9% (inactive) | 17.5% (inactive) | -11.9% (active) | 10.1% (inactive) | 55.4% (inactive) | -1.57% (active) | 78.7% (inactive) | 82.1% (inactive) | -15.9% (active) | -21.9% (active) |  |  |
| CCO/C=C1\SC(=S)N(c2cccc(O)c2)C1=O | 98.5% (inactive) | 74.7% (inactive) | 96.3% (inactive) | 102% (inactive) | 98% (inactive) | 99.4% (inactive) | 103% (inactive) | 103% (inactive) | 102% (inactive) | 87.4% (inactive) | 98.1% (inactive) | 79.5% (inactive) | 88.3% (inactive) | 102% (inactive) | 98.9% (inactive) |  | 96.7% (inactive) |  |  |
| O=C(O)COc1ccc(OCC(=O)O)cc1 | 5.13% (active) | -11.9% (active) | 8.27% (active) | -0.509% (active) | 31% (inactive) | 2.69% (active) | -3.08% (active) | -64.4% (active) | 53.2% (inactive) | 64.9% (inactive) | 2.58% (active) | 50.5% (inactive) | 20.6% (inactive) | 30.1% (inactive) | 90.7% (inactive) | 2.46% (active) | 9.12% (active) |  |  |
| CO[C@H](C(=O)[C@@H](O)[C@@H](C)O)[C@@H]1Cc2cc3cc(OC4CC(OC5CC(O)C(O)C(C)O5)C(O)C(C)O4)c(C)c(O)c3c(O)c2C(=O)[C@H]1OC1CC(OC2CC(OC3CC(C)(O)C(O)C(C)O3)C(O)C(C)O2)C(O)C(C)O1 (stereo partly specified) | 0.182% (active) | -56.9% (active) | 13.3% (inactive) | 9.37% (active) | 10.5% (inactive) |  | -58.6% (active) | 7.02% (active) |  | -43.9% (active) | 24.8% (inactive) | -4.43% (active) | 9.9% (active) | 3.72% (active) | 17.2% (inactive) | 3.86% (active) | 6.22% (active) |  | 16.8% (inactive) |
| NNc1ccc2ccccc2c1 | 99.8% (inactive) and 104% (inactive) | 79.1% (inactive) and 75.7% (inactive) | 99% (inactive) and 102% (inactive) | 103% (inactive) and 101% (inactive) | 73% (inactive) and 82% (inactive) | 89.3% (inactive) and 87.6% (inactive) | 78% (inactive) and 99.9% (inactive) | 75.5% (inactive) and 91.7% (inactive) | 111% (inactive) and 114% (inactive) | 101% (inactive) and 108% (inactive) | 94.7% (inactive) and 102% (inactive) | 52.5% (inactive) and 68.7% (inactive) | 109% (inactive) and 120% (inactive) | 81.6% (inactive) and 98.7% (inactive) | 84.6% (inactive) and 95.5% (inactive) | 84.1% (inactive) and 114% (inactive) | 94.3% (inactive) and 109% (inactive) |  |  |
| CCCC1CCC(=C2C(=O)CCC2=O)O1 (stereo unspecified) | 94.2% (inactive) and 97.4% (inactive) | 81.8% (inactive) and -17.8% (active) | 99.7% (inactive) and 98.9% (inactive) | 102% (inactive) and 98.5% (inactive) | 95.1% (inactive) and 103% (inactive) | 88.6% (inactive) and 102% (inactive) | 86.8% (inactive) and 93.7% (inactive) | 94.5% (inactive) and 97.6% (inactive) | 103% (inactive) | 116% (inactive) and 125% (inactive) | 90.5% (inactive) and 101% (inactive) | 84.8% (inactive) and 96.3% (inactive) | 98.2% (inactive) and 118% (inactive) | 95.7% (inactive) and 96.2% (inactive) | 93.9% (inactive) and 90.5% (inactive) | 123% (inactive) and 99.8% (inactive) | 134% (inactive) and 120% (inactive) |  |  |
| CCCCCCCCCCCCSC(=NC)NC | 0.0905% (active) and 2.56% (active) | 74.8% (inactive) and 82.3% (inactive) | 42.6% (inactive) and 91.6% (inactive) | 8.04% (active) and 34.5% (inactive) | 42% (inactive) and 67.3% (inactive) | -5.79% (active) and 69.5% (inactive) | -58.4% (active) and 61.4% (inactive) | -39.5% (active) and 26.8% (inactive) | 26.8% (inactive) and 68.5% (inactive) | 79.2% (inactive) and 95.8% (inactive) | 39.4% (inactive) and 60.4% (inactive) | 35.2% (inactive) and 49.6% (inactive) | 62.1% (inactive) and 71.2% (inactive) | 43% (inactive) and 86.4% (inactive) | 45.8% (inactive) and 73.6% (inactive) | 23.7% (inactive) | 1.27% (active) and 19.1% (inactive) |  |  |
| Nc1nc(=S)c2ncn(C3OC(CO)C(O)C3O)c2[nH]1 (stereo unspecified) | 100% (inactive) and 14.3% (inactive) | 101% (inactive) and 27.5% (inactive) | 107% (inactive) and 78.6% (inactive) | 105% (inactive) and 54.1% (inactive) | 33.4% (inactive) | 116% (inactive) and 22.7% (inactive) | 102% (inactive) and 0.101% (active) | 104% (inactive) and 7.31% (active) | 115% (inactive) and 50.8% (inactive) | 93% (inactive) and 15.6% (inactive) | 107% (inactive) and 26% (inactive) | 95.4% (inactive) and 19.8% (inactive) | 120% (inactive) and -8.09% (active) | 112% (inactive) and 17.2% (inactive) | 113% (inactive) and -8.94% (active) | 96.4% (inactive) and 24.2% (inactive) | 100% (inactive) and 13.4% (inactive) |  |  |
| CSC1SCC2C(=O)N(C)C(C(C)C)C(=O)OCC(NC(=O)c3cnc4ccccc4n3)C(=O)NC(C)C(=O)N(C)C1C(=O)N(C)C(C(C)C)C(=O)OCC(NC(=O)c1cnc3ccccc3n1)C(=O)NC(C)C(=O)N2C (stereo unspecified) | 2.66% (active) | -80.2% (active) | -13.3% (active) | 5.23% (active) | -12.7% (active) | -73.1% (active) | -77% (active) | 3.98% (active) | -13.9% (active) | -28.3% (active) | 8.11% (active) | 13.4% (inactive) | 20.1% (inactive) | 2.44% (active) | -13% (active) | -25.7% (active) | -33.8% (active) |  |  |
| Oc1ccc(N=Nc2ccccn2)c(O)c1 | 21.6% (inactive) | 54.6% (inactive) | 31.2% (inactive) | 24.2% (inactive) | 36.1% (inactive) |  | -34.1% (active) | 8.85% (active) | 31.7% (inactive) | 27.8% (inactive) | 20.5% (inactive) | 5.48% (active) | 36.1% (inactive) | 13.8% (inactive) |  | 3.95% (active) | 4.34% (active) |  |  |
| O=C(Nc1ccc(C(=O)O)c(O)c1)c1ccccc1 | 103% (inactive) and 105% (inactive) | 96.4% (inactive) and 96.3% (inactive) | 107% (inactive) and 102% (inactive) | 96.6% (inactive) and 104% (inactive) | 91% (inactive) and 97.5% (inactive) | 107% (inactive) and 106% (inactive) | 96.7% (inactive) and 96.4% (inactive) | 97.4% (inactive) and 97% (inactive) | 110% (inactive) and 151% (inactive) | 113% (inactive) and 97.3% (inactive) | 95.2% (inactive) and 101% (inactive) | 81.3% (inactive) and 88.6% (inactive) | 106% (inactive) and 94.5% (inactive) | 96% (inactive) and 96.3% (inactive) | 102% (inactive) and 85.8% (inactive) | 130% (inactive) and 124% (inactive) | 109% (inactive) and 119% (inactive) |  |  |
